Assay outcomes from PubChem.
ATXN2 expr inh: reduces ATXN2 reporter expression in HEK-293 cells. HEK-293 ATXN2-luciferase reporter, luminescence, 24 h. Potency, µM (series often up to 57 µM), actives largely listed as inhibitors. 0.72% of 360,000 active. AID 1745845; note: nearly all actives have a fitted effect of over 55% in size
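ATXN2-luciferase reporter cells (luciferase flanked by upstream and downstream ATXN2 gene portions) were treated 24 h at 37 °C with compounds at up to 57 uM. SteadyGlo luminescence gave expression; GF-AFC fluorescence gave viability.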
A549 viability: counter-screen for Nrf2 inhibitors: cytotoxicity in A549 cells; A549 ARE-Fluc cells, CellTiter-Fluor viability, 18-24 h; Potency, µM (series often up to 46 µM), hits mostly inhibitors; 0.16% of 390,000 active; AID 504648
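A549 ARE_Fluc cells in 5% FBS OPTI-MEM were exposed to compounds in concentration-response for 18-24 h at 37 deg C. Viability was read by CellTiter-Fluor fluorescence (Ex 405/Em 525) after 30 min, before the luciferase read.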
ATXN viability: reduces viability in counter-screen for ATXN expression inhibitors; S2 cells (HEK-293 line with an ATXN2-luciferase reporter) viability, CellTiter-Fluor protease fluorescence, 24 h; Potency, µM (doses to about 56.7 µM), actives largely listed as cytotoxic; 0.49% of 400,000 active; AID 651635; note: nearly all actives have a fitted effect of over 40% in size
Nrf2 block: Nrf2 pathway inhibition | A549 ARE-Fluc reporter, luciferase luminescence, 18-24 h | Potency, µM (doses to about 46 µM), actives largely listed as inhibitors | 2.1% of 360,000 active | AID 504444; note: nearly all actives have a fitted effect of over 60% in size
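In this cell-based qHTS, ARE-driven firefly luciferase in A549 cells reports Nrf2 activity; the luminescent signal after BugLite lysis is the measured value, with a prior CellTiter-Fluor read for cell health.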
Nrf2 ARE act: activates Nrf2 signaling | AREc32 ARE-luciferase reporter (MCF7-derived line), luminescence, 24 h | Potency, µM (doses to about 46.1 µM), actives largely listed as activators | 0.31% of 410,000 active; note: nearly all actives have a fitted effect of over 65% in size
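Luciferase luminescence (Steady-Glo, 30 min at room temperature) served as the read-out of ARE activation in AREc32 cells treated with compounds for 24 hr at 37 deg C.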
A number is an active result; ! = a repeat was not active; [ ] = dose if it differs, or a comment. Hits are enriched below; roughly 2.9% of the tested compounds scored in any of these assays. Calls come from the whole dose curve; as a rule, active = well fitted curve in the direction sought with a large enough effect; inconclusive = small, poorly fitted or top-dose-only effect, or another doubt; inactive = no such curve, though single readings can be large; an effect the other way counts as inactive or inconclusive.

Results for COc1ccc(-c2nnc(NC(=O)c3ccc(S(=O)(=O)N4CCCc5ccccc54)cc3)o2)cc1 ?
ATXN2 expr inh: inconclusive; A549 viability: inconclusive; ATXN viability: inactive; Nrf2 block: 14µM; Nrf2 ARE act: inactive

What do the screens show for `Cc1ccc(NC(=O)C2CCN(S(=O)(=O)c3ccccc3)CC2)cc1`?
ATXN2 expr inh: inactive; A549 viability: inactive; ATXN viability: inconclusive; Nrf2 block: 15µM; Nrf2 ARE act: inactive

What do the screens show for `CCOc1ccc(Nc2nnc(-n3nc(C)cc3C)c3ccccc23)cc1`?
ATXN2 expr inh: inactive; A549 viability: inactive; ATXN viability: inactive; Nrf2 block: inactive; Nrf2 ARE act: inactive

How did O=C(C[n+]1cccc(Br)c1)c1cccs1 do in these assays?
ATXN2 expr inh: inactive; A549 viability: inactive; ATXN viability: inactive; Nrf2 block: inactive; Nrf2 ARE act: inconclusive

What do the screens show for `O=C(c1ccco1)N1CCN(c2nc(C3CC3)nc3sc4c(c23)CCCC4)CC1`?
ATXN2 expr inh: inactive; A549 viability: inconclusive; ATXN viability: inactive; Nrf2 block: 23µM; Nrf2 ARE act: inactive

How did COc1ccc(NC(=O)/C(C#N)=C/c2c(C)nn(-c3ccc(F)cc3)c2Cl)cc1OC do in these assays?
ATXN2 expr inh: inactive; A549 viability: inactive; ATXN viability: inactive; Nrf2 block: inconclusive; Nrf2 ARE act: 15.8µM

What do the screens show for `Cc1ccc(-n2c(SCC(=O)N/N=C/c3c(C)nn(-c4ccccc4)c3C)nc3ccccc3c2=O)cc1`?
ATXN2 expr inh: inactive; A549 viability: 8.2µM; ATXN viability: inconclusive; Nrf2 block: inconclusive; Nrf2 ARE act: inactive

Results for Nc1c(C(=O)CSc2nnnn2-c2ccccc2)c(=O)[nH]c(=O)n1C1CC1 ?
ATXN2 expr inh: inactive; A549 viability: inactive; ATXN viability: inactive; Nrf2 block: inactive; Nrf2 ARE act: inactive

What do the screens show for `Cc1ccc(C(=O)n2c3ccccc3c3ccccc32)cc1`?
ATXN2 expr inh: inactive; A549 viability: inactive; ATXN viability: inactive; Nrf2 ARE act: inactive

How did COC(=O)C(C)N(C(=O)c1cccc(Cl)c1)c1c(C)cccc1C (stereo unspecified) do in these assays?
ATXN2 expr inh: inactive; A549 viability: inactive; ATXN viability: inactive; Nrf2 block: inactive; Nrf2 ARE act: inactive

How did O=C(Nc1ccc2nc(SCC(=O)N3CCCc4ccccc43)sc2c1)c1ccccc1 do in these assays?
A549 viability: inactive; Nrf2 block: 12µM; Nrf2 ARE act: inactive

How did Clc1ccc(Cn2c(-c3cccnc3Cl)nc3ccccc32)cc1 do in these assays?
ATXN2 expr inh: inconclusive; A549 viability: inactive; ATXN viability: inactive; Nrf2 block: inactive; Nrf2 ARE act: inactive

What do the screens show for `Nc1c2c(nc3ccccc13)CCCC2`?
ATXN2 expr inh: inconclusive; A549 viability: inactive; ATXN viability: inconclusive; Nrf2 block: inactive; Nrf2 ARE act: inactive

What do the screens show for `Cc1cc(C)nc(NS(=O)(=O)c2ccc(NC(=O)c3ccc(O)cc3O)cc2)n1`?
ATXN2 expr inh: inactive; A549 viability: inactive; ATXN viability: inactive; Nrf2 block: inactive; Nrf2 ARE act: inactive

Results for Nc1nccc(/C=C/c2c(Cl)cccc2Cl)n1 ?
ATXN2 expr inh: inactive; A549 viability: inactive; ATXN viability: inactive; Nrf2 block: inactive; Nrf2 ARE act: 11µM

What do the screens show for `CCCC1(c2ccccc2)NC(=O)N(CC(=O)Nc2sc(-c3ccccc3)cc2C(=O)OCC)C1=O` (stereo unspecified)?
ATXN2 expr inh: inactive; A549 viability: inconclusive; ATXN viability: inactive; Nrf2 block: inconclusive; Nrf2 ARE act: inactive

How did Cc1ccc(NC(=O)C2CCN(S(=O)(=O)c3ccc4c(c3)CCCC(=O)N4)CC2)cc1N(C)C do in these assays?
ATXN2 expr inh: inactive; A549 viability: inactive; ATXN viability: inactive; Nrf2 block: inconclusive; Nrf2 ARE act: inactive

Results for COc1cccc(CN(C)CC2CCCN(CCc3ccccc3C)C2)c1 (stereo unspecified) ?
A549 viability: inactive; ATXN viability: inactive; Nrf2 block: inactive; Nrf2 ARE act: inactive

What do the screens show for `Cc1cc(C(=O)N2CCN(c3cccc(Cl)c3)CC2)c2c(C)nn(-c3ccccc3Cl)c2n1`?
ATXN2 expr inh: inconclusive; A549 viability: inactive; ATXN viability: inconclusive; Nrf2 block: 18µM; Nrf2 ARE act: inactive

How did Cn1c(=O)n(Cc2ccccc2)c(=O)c2c1nc1n2CCCN1Cc1ccccc1 do in these assays?
ATXN2 expr inh: inactive; A549 viability: inactive; ATXN viability: inactive; Nrf2 ARE act: inactive

How did Cc1ccccc1Cn1c(CN2CCN(c3cc(Cl)ccc3C)CC2)nc2c1c(=O)[nH]c(=O)n2C do in these assays?
A549 viability: inactive; Nrf2 block: inactive; Nrf2 ARE act: inactive

What do the screens show for `CC(C)OC(=O)C1=C(N)N2C(=O)CSC2=C(C(=O)OC(C)C)C1`?
ATXN2 expr inh: inactive; A549 viability: inactive; ATXN viability: inactive; Nrf2 block: inactive; Nrf2 ARE act: inactive

Results for CCSc1cc(C)nc2c(-c3ccccc3)cnn12 ?
A549 viability: inactive; ATXN viability: inactive; Nrf2 block: inconclusive; Nrf2 ARE act: 16µM

How did CCN(CC)S(=O)(=O)c1ccc(C(O)=C(C#N)c2nc3ccccc3n2C)cc1 do in these assays?
ATXN2 expr inh: inconclusive; A549 viability: inactive; ATXN viability: inconclusive; Nrf2 block: 23.1µM; Nrf2 ARE act: inactive

Results for O=C(Nc1ccccc1-c1nc2ccccc2[nH]1)c1ccc(S(=O)(=O)N2CCCCC2)cc1 ?
ATXN2 expr inh: inactive; A549 viability: inconclusive; ATXN viability: inactive; Nrf2 block: inconclusive; Nrf2 ARE act: inactive

Results for Cc1ccc(NC(=O)C2CCCN2S(=O)(=O)c2ccc3nc(-c4ccccc4)[nH]c3c2)cc1F (stereo unspecified) ?
A549 viability: inactive; Nrf2 block: 21µM; Nrf2 ARE act: inactive

Results for Cc1cc(NC(=O)CN(C)S(=O)(=O)c2ccc3c(c2)CCCC(=O)N3)ccc1Br ?
ATXN2 expr inh: 15.8µM; A549 viability: inactive; Nrf2 block: 20.6µM; Nrf2 ARE act: inactive

Results for CCCCOc1ccc(C(=O)NNC(=O)c2cnccn2)cc1OC ?
ATXN2 expr inh: inconclusive; A549 viability: inactive; ATXN viability: inactive; Nrf2 block: 10µM; Nrf2 ARE act: inactive

Results for O=C1CC(c2ccccc2)=Nc2ccccc2N1Cc1ccccc1 ?
ATXN2 expr inh: inactive[11.3 µM]; A549 viability: inactive; ATXN viability: inactive; Nrf2 block: inactive; Nrf2 ARE act: inactive

What do the screens show for `COc1ccc(NC(=O)c2ccc(-c3nc(CSc4ccc(C)cc4)c(C)o3)cc2)cc1Cl`?
ATXN2 expr inh: inactive; A549 viability: inactive; ATXN viability: inconclusive; Nrf2 block: 23.1µM; Nrf2 ARE act: inactive

How did O=C(Nc1ccc2oc(-c3cccnc3)nc2c1)c1ccc(-c2ccccc2)o1 do in these assays?
A549 viability: inactive; Nrf2 block: 13µM; Nrf2 ARE act: inactive

What do the screens show for `CN1CCC2(CC1)C1CN(C)CC=C1C(C#N)=C(N)C2(C#N)C#N` (stereo unspecified)?
ATXN2 expr inh: inactive; A549 viability: 16µM!; ATXN viability: inconclusive; Nrf2 block: inactive; Nrf2 ARE act: inactive

What do the screens show for `CCCC(=O)NC(c1ccc(Cl)cc1)c1ccc2cccnc2c1O` (stereo unspecified)?
ATXN2 expr inh: 7.1µM; A549 viability: inactive; ATXN viability: inconclusive; Nrf2 block: inconclusive; Nrf2 ARE act: inactive
